In PubChem BioAssay (Tox21):
Results filed as inconclusive are left out. The source made the active and inactive calls. Unless noted, calls come from the whole dose curve; as a rule, active = well fitted curve in the direction sought with a large enough effect in the repeat runs; inconclusive = weak or mixed curves; inactive = no such curve, though single readings can be large; an effect the other way counts as inactive or inconclusive.

Key:
[1] = qHTS assay for small molecules that induce genotoxicity in human embryonic kidney cells expressing luciferase-tagged ATAD5 (AID 651632); note: nearly all actives have a fitted effect of over 15% in size
Outline: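 HEK293T cells carrying luciferase-tagged ATAD5 were given compound or DMSO vehicle and incubated 16 hr at 37C, 5% CO2. Luciferase activity was read after 30 min at room temperature with Amplite; a rise signals genotoxic stress.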

[2] = qHTS assay for small molecule agonists of the p53 signaling pathway - cell viability (AID 651633; calls by dose curve; note: nearly all actives have a fitted effect of over 30% in size; note: potency is the fitted concentration of half-maximal effect)
Outline: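 Viability counter-read: CellTiter-Glo luminescence (30 min, room temperature) in the same p53RE-bla plates. These plates had been exposed to compounds for 16 h at 37 C.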

[3] = qHTS assay for small molecules that induce genotoxicity in human embryonic kidney cells expressing luciferase-tagged ATAD5 - cell viability (AID 651634; calls by dose curve; note: nearly all actives have a fitted effect of over 25% in size; note: potency is the fitted concentration of half-maximal effect)
Outline: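 HEK293T cells carrying luciferase-tagged ATAD5, 2,000 cells/well, exposed to compound for 15.5 hr at 37C. Viability read as live-cell protease activity by CellTiter-Fluor fluorescence after 30 min at 37C.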

[4] = qHTS assay for small molecule disruptors of the mitochondrial membrane potential - cell viability (AID 720634; calls by dose curve; note: nearly all actives have a fitted effect of over 20% in size; note: potency is the fitted concentration of half-maximal effect)
Outline: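 HepG2 cells, 2,000 per well, attached overnight, then treated 1 hr at 37 C, 5% CO2. Viability read as ATP by CellTiter-Glo luminescence after 30 min at room temperature. Read in the same wells as the m-MPI membrane-potential dye assay.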

[5] = qHTS assay for small molecule disruptors of the mitochondrial membrane potential (AID 720635); note: potency is the fitted concentration of half-maximal effect
Outline: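 Mitochondrial membrane potential tracked with Mito-MPS dye, red aggregates (ex 540/em 590 nm) against green monomers (ex 490/em 535 nm). Compound treatment 1 hr at 37C, dye 30 min in HepG2.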

[6] = qHTS assay to test for compound auto fluorescence at 590 nm (red) in HepG2 cells (AID 720674)
Outline: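 Red autofluorescence (Ex/Em 540/590 nm, Rose Bengal sodium equivalents) was measured in HepG2 cells, 2,000 per well in MEM plus 10% FBS, plated overnight at 37 C. Readings were taken 1 hr after adding 23 nL compound or DMSO, at 37 C and 5% CO2.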

[7] = qHTS assay to test for compound auto fluorescence at 535 nm (green) in HepG2 cells (AID 720675); note: potency is the fitted concentration of half-maximal effect
[8] = qHTS assay to test for compound auto fluorescence at 460 nm (blue) in HEK293 cells (AID 720678)
Outline: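 HEK293, 2,000 cells/well, 10% dialyzed FBS; attach 4-5 hr 37C; pin compound or DMSO; o/n 37C/5% CO2; fluorescence 405/460 nm; triamterene-equivalent units.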

[9] = qHTS assay to test for compound auto fluorescence at 590 nm (red) in HEK293 cells (AID 720679)
Outline: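 Intensity at 540nm excitation and 590nm emission is reported as Rose Bengal sodium-equivalent autofluorescence. Measurements followed overnight exposure (37C, 5% CO2) of HEK293 cells, 2,000 per well, to 23 nL compound.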

[10] = qHTS assay to test for compound auto fluorescence at 535 nm (green) in HEK293 cells (AID 720680)
[11] = qHTS assay to test for compound auto fluorescence at 460 nm (blue) in HEK293 cell free culture (AID 720681)
Outline: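 Blue fluorescence (Ex 405/Em 460 nm, triamterene-equivalent) was read immediately after pin transfer of compound or DMSO into medium (DMEM, 10% FBS) without cells.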

[12] = qHTS assay to test for compound auto fluorescence at 535 nm (green) in HEK293 cell free culture (AID 720682)
Outline: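 Compounds were pin-transferred into cell-free DMEM with 10% FBS, and green fluorescence was read at excitation 485 nm and emission 535 nm. Intensities were expressed as fluorescein-equivalent values.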

[13] = qHTS assay to test for compound auto fluorescence at 590 nm (red) in HEK293 cell free culture (AID 720683)
Outline: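 Red-channel autofluorescence of compounds in culture medium (DMEM, 10% FBS), no cells, measured at 540/590 nm. Rose Bengal sodium is the reference fluorophore for equivalence.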

[14] = qHTS assay to test for compound auto fluorescence at 590 nm (red) in HepG2 cell free culture (AID 720684)
Outline: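 Steps: dispense MEM/10% FBS medium, no cells; pin compound or DMSO vehicle; read red channel, Ex/Em 540/590 nm. Output given as Rose Bengal sodium equivalents.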

[15] = qHTS assay to test for compound auto fluorescence at 460 nm (blue) in HepG2 cell free culture (AID 720685)
Outline: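 Compound (23 nL) or DMSO pinned into cell-free MEM with 10% FBS; blue fluorescence read at 405/460 nm excitation/emission, expressed as auto-fluorescence equivalency to triamterene.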

[16] = qHTS assay to test for compound auto fluorescence at 535 nm (green) in HepG2 cell free culture (AID 720686); note: potency is the fitted concentration of half-maximal effect
[17] = qHTS assay to test for compound auto fluorescence at 460 nm (blue) in HepG2 cells (AID 720687)
Outline: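 Blue-channel autofluorescence (Ex/Em 405/460 nm, triamterene-equivalent) was measured after 1 hr compound exposure at 37 C, 5% CO2. Cells were HepG2, plated overnight at 37 C in MEM plus 10% FBS.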

Measured: Potency
Tags give direction and shape of the fitted curve or compound fluorescence and quenching.

CCCCCCCCCCn1cc[n+](CCCCCCCCCC)c1C
active: [2] 68.7 µM | [3] 68.7 µM | [4] 54.5 µM | [5] 2.17 µM
inactive: [1] | [6] | [7] | [8] | [9] | [10] | [11] | [12] | [13] | [14] | [15] | [16] | [17]

C1CCCC1
inactive: [1] | [2] | [3] | [4] | [5] | [6] | [7] | [8] | [9] | [10] | [11] | [12] | [13] | [14] | [15] | [16]

CCCCCCCC/C=C\CCCCCCCCOCCO
inactive: [1] | [6] | [7] | [8] | [9] | [10] | [11] | [12] | [13] | [14] | [15] | [17]
active: [2] 31.6 µM | [3] 39.8 µM | [4] 79.4 µM | [5] 1.78 µM

Cc1ccc(-n2nc(C(C)(C)C)cc2NC(=O)Nc2ccc(OCCN3CCOCC3)c3ccccc23)cc1
active: [5] 18.8 µM
inactive: [1] | [2] | [3] | [4] | [6] | [7] | [8] | [9] | [10] | [11] | [12] | [13] | [14] | [15] | [17]

Nc1ccc(N)c2ccccc12
inactive: [1] | [6] | [8] | [9] | [10] | [11] | [12] | [13] | [14] | [15] | [17]
active: [2] 15.3 µM | [3] 15.3 µM | [4] 13.7 µM | [5] 0.153 µM | [7] 8.91 µM

CCCCCCCC[N+](CCCCCCCC)(CCCCCCCC)CCCCCCCC
active: [2] 13.7 µM | [3] 30.6 µM | [4] 27.3 µM | [5] 0.0768 µM
inactive: [1] | [6] | [7] | [8] | [9] | [10] | [11] | [12] | [13] | [14] | [15] | [16]

CCCC(=O)OC[C@@H](OC(=O)CCC)[C@@H](OC(=O)CCC)[C@H](Cn1c2nc(=O)[nH]c(=O)c-2nc2cc(C)c(C)cc21)OC(=O)CCC
active: [5] 6.99 µM | [7] 8.91 µM | [16] 8.91 µM [fluorescent]
inactive: [1] | [2] | [3] | [4] | [6] | [8] | [9] | [11] | [13] | [14] | [15] | [17]

CC(C)(C)C(=O)OCOC(=O)C1N2C(=O)CC2S(=O)(=O)C1(C)C (configuration not stated)
inactive: [1] | [2] | [3] | [6] | [7] | [8] | [9] | [10] | [11] | [12] | [13] | [14] | [15] | [16] | [17]
